Laboratory results as given in PubChem BioAssay (Tox21).
Several values for one entry are separate records, joined by “and”; a condition that tells them apart may be missing. Equal values may be shown once. Inconclusive results are not listed. A call without a number means that no potency is given here. Some structures have more than one record in an assay (separate samples or runs), and their calls can disagree. Activity calls are given as the source filed them. Unless noted, the call rests on the fitted dose curve; in most records, active means well fitted curve in the direction sought with a large enough effect in the repeat runs; inconclusive means weak or mixed curves; inactive means no such curve, though single readings can be large; an effect the other way counts as inactive or inconclusive.

Legend:
[1] = A CellTox Green Cytotoxicity Assay to monitor cytotoxicity in HepG2 cells - 0 hour (AID 1224882); details: CellTox Green fluorescence; series mostly up to 76.8 µM; further: nearly all actives have a fitted effect of over 35% in size; further: potency means the concentration at half of the fitted maximal effect
Summary of the method: (§1)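 HepG2 cells were seeded together with the CellTox Green dye at 600 cells/well, left 5 h at 37 C/5% CO2, then given compounds in DMSO. Fluorescence from dye bound to dead-cell DNA was read repeatedly over 40 h of treatment at 37 C.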

[2] = A CellTox Green Cytotoxicity Assay to monitor cytotoxicity in HepG2 cells - 32 hour (AID 1224883); details: CellTox Green fluorescence; series mostly up to 76.8 µM; further: nearly all actives have a fitted effect of over 50% in size; further: potency means the concentration at half of the fitted maximal effect
Summary of the method: as §1

[3] = qHTS RealTime-Glo MT Cell Viability Assay in HEK293 cells - 24 hour (AID 1224886); details: RealTime-Glo luminescence; series mostly up to 76.8 µM; further: nearly all actives have a fitted effect of over 50% in size; further: potency means the concentration at half of the fitted maximal effect
Summary of the method: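 Assay medium contained NanoLuc luciferase plus cell-permeant prosubstrate, added with HEK293 cells at 600 cells/well. After 5 h at 37 C/5% CO2 compounds were added; plates stayed at 37 C for 40 h with serial luminescence reads.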

[4] = qHTS RealTime-Glo MT Cell Viability Assay in HEK293 cells - 8 hour (AID 1224887); details: RealTime-Glo luminescence; series mostly up to 76.8 µM; further: top concentration of the series differs between compounds; nearly all actives have a fitted effect of over 50% in size
Summary of the method: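 HEK293 cells mixed with RealTime-Glo reagents (NanoLuc plus cell-permeant prosubstrate) at 600 cells/well, preincubated 5 h at 37 C/5% CO2, then given 23 nL compound in DMSO. Nonlytic luminescence from viable cells was read at 0, 8, 16, 24, 32 and 40 h.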

[5] = A CellTox Green Cytotoxicity Assay to monitor cytotoxicity in HEK293 cells - 16 hour (AID 1224888); details: CellTox Green fluorescence; series mostly up to 76.8 µM; further: nearly all actives have a fitted effect of over 35% in size
Summary of the method: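 HEK293 cells premixed with CellTox Green dye were seeded at 600 cells/well and left 5 h at 37 C/5% CO2 before pin transfer of 23 nL compound in DMSO. Fluorescence from dye bound to dead-cell DNA was read during 40 h treatment.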

[6] = qHTS assay to identify small molecule antagonists of the estrogen receptor alpha (ER-alpha) signaling pathway using the BG1 cell line in the presence of 0.1 nM 17-beta-estradiol - cell viability counter screen (AID 1259241); details: VM7Luc4E2 (BG1) viability, CellTiter-Fluor protease, 22 h, 0.1 nM estradiol agonist added; series mostly up to 92.4 µM; further: nearly all actives have a fitted effect of over 40% in size
Summary of the method: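 Cells were plated and left 24 hr, compounds in DMSO were pinned in, 17beta-estradiol was added to 0.1 nM final, and after 22 hr CellTiter-Fluor reagent was added for 30 min before fluorescence was read.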

[7] = qHTS assay to identify small molecule antagonists of the androgen receptor (AR) signaling pathway using the MDA cell line in the presence of 0.5 nM R1881 - cell viability counter screen (AID 1259242); details: MDA-kb2 viability, CellTiter-Fluor protease fluorescence, 16 h; series mostly up to 92.4 µM; further: nearly all actives have a fitted effect of over 45% in size; further: potency means the concentration at half of the fitted maximal effect
Summary of the method: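 MDA-kb2 cells (human breast carcinoma, stably carrying MMTV-luciferase reporter) were exposed to compounds with 0.5 nM R1881 (final) for 16 hr at 37C, 0% CO2; viability then read as live-cell protease fluorescence (CellTiter-Fluor, 30 min) in the same wells.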

[8] = molecular target: Androgen receptor (Homo sapiens) (UniProt P10275); assay: qHTS assay to identify small molecule antagonists of the androgen receptor (AR) signaling pathway using the MDA cell line in the presence of 0.5 nM R1881 (AID 1259243); details: MDA-kb2 MMTV-luciferase, R1881 0.5 nM, 16 h; series mostly up to 92.4 µM; further: nearly all actives have a fitted effect of over 50% in size; further: potency means the concentration at half of the fitted maximal effect
Summary of the method: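 MDA-kb2 human breast carcinoma cells carrying an MMTV-luciferase reporter (AR- and GR-responsive) were plated, rested 5 hr at 37C, dosed with compounds, then stimulated with 0.5 nM R1881 (final) for 16 hr; luminescence was read after ONE-Glo.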

[9] = molecular target: Estrogen receptor (Homo sapiens) (UniProt P03372); assay: qHTS assay to identify small molecule antagonists of the estrogen receptor alpha (ER-alpha) signaling pathway using the BG1 cell line in the presence of 0.1 nM 17-beta-estradiol (AID 1259244); details: VM7Luc4E2 (BG1) ERE-luciferase, antagonist mode, 0.1 nM E2, 22 h; series mostly up to 92.4 µM; further: nearly all actives have a fitted effect of over 50% in size; further: potency means the concentration at half of the fitted maximal effect
Summary of the method: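 VM7Luc4E2 cells (endogenous full-length ER-alpha, stable 4xERE-luciferase) were grown 5 days in phenol red-free medium with charcoal-stripped FBS, then exposed 22 h at 37C to compounds plus 0.1 nM (final) 17beta-estradiol; ONE-Glo luminescence read-out.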

[10] = qHTS assay to identify small molecule HDAC inhibitors - cell viability counter screen (AID 1259365); details: HCT-116 viability, CellTiter-Glo ATP luminescence, 2 h; series mostly up to 92.4 µM; further: nearly all actives have a fitted effect of over 50% in size
Summary of the method: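 Counter screen in wild-type HCT-116 cells: compounds dissolved in DMSO are pin-transferred onto overnight-plated cells and left 2hr at 37C. ATP-based CellTiter-Glo luminescence then measures viable cells.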

[11] = qHTS assay to identify small molecule antagonists of the sonic hedgehog signaling (Shh) pathway - cell viability counter screen (AID 1259367); details: NIH/3T3 Gli1-Luc viability, CellTiter-Fluor, 24 h; series mostly up to 92.4 µM; further: nearly all actives have a fitted effect of over 55% in size; further: potency means the concentration at half of the fitted maximal effect
Summary of the method: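 Seed 3T3 Gli1-Luc cells at 2,000 per well; incubate 4 hr; add compound in DMSO, then conditioned medium; incubate at 37C with 5% CO2; add CellTiter-Fluor after 23 hr; read fluorescence 1 hr later.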

[12] = qHTS assay to identify small molecule agonists of the sonic hedgehog signaling (Shh) pathway (AID 1259368; calls by dose curve; further: nearly all actives have a fitted effect of over 15% in size); details: NIH/3T3 Gli1-Luc reporter, luciferase, 24 h; series mostly up to 92.4 µM
Summary of the method: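 NIH/3T3-derived 3T3Gli1-Luc cells carrying a stably integrated Gli1 response element–firefly luciferase reporter were plated, left 4 hr at 37 C, then given compounds in DMSO for 24 hr. Luminescence was read 30 min after adding luciferase reagent.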

[13] = qHTS assay to identify small molecule antagonists of the sonic hedgehog signaling (Shh) pathway (AID 1259369; calls by dose curve; further: nearly all actives have a fitted effect of over 45% in size; further: potency means the concentration at half of the fitted maximal effect); details: NIH/3T3 Gli1-Luc reporter, Shh antagonist, luminescence 24 h; series mostly up to 92.4 µM
Summary of the method: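 NIH/3T3-derived 3T3Gli1-Luc cells with stably integrated Gli1-Luc reporter were preincubated 4hr at 37 C, then given compounds in DMSO plus Shh conditioned medium and incubated 24hr. Firefly luciferase luminescence read after 30min reagent at room temperature.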

[14] = qHTS RealTime-Glo MT Cell Viability Assay in HepG2 cells - 16 hour (AID 1224885); details: RealTime-Glo luminescence; series mostly up to 76.8 µM; further: nearly all actives have a fitted effect of over 50% in size
Summary of the method: (§2)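 qHTS, HepG2, 600 cells/well, RealTime-Glo (NanoLuc + prosubstrate) added with cells; 5 h preincubation; DMSO compound addition; 37 C; luminescence at 0/8/16/24/32/40 h.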

[15] = A CellTox Green Cytotoxicity Assay to monitor cytotoxicity in HepG2 cells - 8 hour (AID 1224890); details: CellTox Green fluorescence; series mostly up to 76.8 µM; further: nearly all actives have a fitted effect of over 45% in size; further: potency means the concentration at half of the fitted maximal effect
Summary of the method: as §1

[16] = qHTS assay to identify small molecule agonists of the sonic hedgehog signaling (Shh) pathway - cell viability counter screen (AID 1259366); details: NIH/3T3 Gli1-Luc viability, CellTiter-Fluor, 24 h; series mostly up to 92.4 µM; further: nearly all actives have a fitted effect of over 50% in size; further: potency means the concentration at half of the fitted maximal effect
Summary of the method: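 Cells are plated at 2,000 per well and left 4hr at 37C, 5% CO2 before compound addition. After 23hr of treatment, CellTiter-Fluor reagent is added for 1hr at 37C and fluorescence is measured.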

[17] = qHTS RealTime-Glo MT Cell Viability Assay in HepG2 cells - 0 hour (AID 1224889); details: RealTime-Glo luminescence; series mostly up to 76.8 µM; further: nearly all actives have a fitted effect of over 50% in size; further: potency means the concentration at half of the fitted maximal effect
Summary of the method: as §2

[18] = qHTS assay to identify small molecule phospholipidosis (PLD) inducers (AID 1259344; active means well fitted curve in the direction sought with a large enough effect; an effect the other way counts as inactive or inconclusive); details: HepG2 phospholipidosis, LipidTOX Red imaging, 24 h; series mostly up to 38.3 µM
Summary of the method: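 Quantitative HTS in HepG2: compound plus LipidTOX Red dye for 24 h, paraformaldehyde fixation with Hoechst 33342, widefield high-content imaging; amiodarone as positive and DMSO as negative control.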

[19] = qHTS assay to identify small molecule HDAC inhibitors (AID 1259364); details: HCT-116 HDAC-Glo I/II luminescence, 2 h; series mostly up to 92.4 µM; further: top concentration of the series differs between compounds; nearly all actives have a fitted effect of over 45% in size
Summary of the method: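 Wild-type HCT-116 cells were plated overnight, exposed to compounds for 2 h at 37 °C, then given HDAC-Glo class I/II luminogenic reagent for 30 min at room temperature before luminescence was read.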

Estrogen receptor (Homo sapiens), sequence (P03372 whole entry, looked up): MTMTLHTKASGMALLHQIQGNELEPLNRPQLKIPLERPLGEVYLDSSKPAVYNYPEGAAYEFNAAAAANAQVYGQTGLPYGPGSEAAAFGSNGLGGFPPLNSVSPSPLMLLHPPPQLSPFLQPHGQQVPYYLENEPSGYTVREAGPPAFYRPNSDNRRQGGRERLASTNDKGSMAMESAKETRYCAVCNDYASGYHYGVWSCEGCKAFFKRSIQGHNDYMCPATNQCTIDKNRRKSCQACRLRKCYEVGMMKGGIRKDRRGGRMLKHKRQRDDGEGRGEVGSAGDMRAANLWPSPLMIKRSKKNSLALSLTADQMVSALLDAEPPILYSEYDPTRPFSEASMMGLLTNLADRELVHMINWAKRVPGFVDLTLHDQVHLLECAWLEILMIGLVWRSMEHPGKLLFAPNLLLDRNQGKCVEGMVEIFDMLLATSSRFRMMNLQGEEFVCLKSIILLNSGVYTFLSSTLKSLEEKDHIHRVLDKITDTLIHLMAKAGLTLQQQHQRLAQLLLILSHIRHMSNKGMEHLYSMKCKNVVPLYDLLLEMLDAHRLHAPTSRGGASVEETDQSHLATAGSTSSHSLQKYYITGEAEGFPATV
Androgen receptor (Homo sapiens), sequence (P10275 whole entry, looked up): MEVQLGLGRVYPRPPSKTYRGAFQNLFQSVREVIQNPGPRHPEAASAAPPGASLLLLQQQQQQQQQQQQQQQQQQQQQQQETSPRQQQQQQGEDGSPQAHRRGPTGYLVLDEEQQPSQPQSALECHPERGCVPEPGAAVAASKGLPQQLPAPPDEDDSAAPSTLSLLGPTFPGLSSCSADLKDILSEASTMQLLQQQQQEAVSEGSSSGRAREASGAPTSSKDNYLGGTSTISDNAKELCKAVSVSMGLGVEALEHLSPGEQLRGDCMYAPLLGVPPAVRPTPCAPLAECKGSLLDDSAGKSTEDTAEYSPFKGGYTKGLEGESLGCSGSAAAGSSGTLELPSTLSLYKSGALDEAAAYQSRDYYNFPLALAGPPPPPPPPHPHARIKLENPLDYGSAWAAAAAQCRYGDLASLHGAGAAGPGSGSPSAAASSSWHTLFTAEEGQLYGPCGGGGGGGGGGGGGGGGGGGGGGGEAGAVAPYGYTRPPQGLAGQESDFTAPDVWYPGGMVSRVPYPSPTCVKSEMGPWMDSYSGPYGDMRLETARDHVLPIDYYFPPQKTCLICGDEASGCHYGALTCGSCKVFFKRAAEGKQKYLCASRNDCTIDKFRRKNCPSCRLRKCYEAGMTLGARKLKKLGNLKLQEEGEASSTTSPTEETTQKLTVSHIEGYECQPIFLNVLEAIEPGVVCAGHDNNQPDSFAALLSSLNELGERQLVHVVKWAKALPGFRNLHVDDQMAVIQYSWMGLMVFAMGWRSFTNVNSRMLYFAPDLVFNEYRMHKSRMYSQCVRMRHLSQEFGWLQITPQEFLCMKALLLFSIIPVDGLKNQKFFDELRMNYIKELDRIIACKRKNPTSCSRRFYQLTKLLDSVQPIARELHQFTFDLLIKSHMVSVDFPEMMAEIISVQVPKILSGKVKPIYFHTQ

| SMILES | Potency [1] | Potency [2] | Potency [3] | Potency [4] | Potency [5] | Potency [6] | Potency [7] | Potency [8] | Potency [9] | Potency [10] | Potency [11] | Potency [12] | Potency [13] | Potency [14] | Potency [15] | Potency [16] | Potency [17] | Potency [18] | Potency [19] |
| --- | --- | --- | --- | --- | --- | --- | --- | --- | --- | --- | --- | --- | --- | --- | --- | --- | --- | --- | --- |
| Nc1cc(Cl)c(-c2cc(Cl)c(N)cc2Cl)cc1Cl | inactive | 17.4 µM (active) and 54.9 µM (active) | 11 µM (active) | inactive | inactive | inactive | inactive | 4.32 µM (active) and 2.17 µM (active) | 24.3 µM (active) and 34.4 µM (active) | inactive | 54.4 µM (active) and 38.6 µM (active) | inactive | 1.09 µM (active) and 864 nM (active) | – | – | – | – | – | – |
| CCn1c2ccccc2c2cc(N)ccc21 | inactive | inactive | – | inactive | – | – | inactive | – | inactive | inactive | inactive | inactive | 15.2 µM (active) and inactive | inactive | inactive | inactive | – | – | – |
| Cc1ccnc2c1NC(=O)c1cccnc1N2C1CC1 | inactive | inactive | inactive | inactive | – | – | inactive | – | – | inactive | inactive | inactive | inactive | inactive | inactive | – | inactive | inactive | – |
| O | inactive | inactive | – | inactive | inactive | inactive | inactive | – | – | inactive | inactive | inactive | – | inactive | – | inactive | – | – | – |
| CC(C)(C)c1cc(C(C)(C)C)c(O)c(C(C)(C)C)c1 | inactive | – | inactive | inactive | – | inactive | inactive | – | inactive | inactive | inactive | inactive | inactive | – | inactive | – | inactive | – | inactive |
| CCCCC(CC)COC(=O)CC(C(=O)OCC(CC)CCCC)S(=O)(=O)O (configuration not stated) | inactive | 42 µM (active) and 43.6 µM (active) | – | – | – | inactive | inactive | – | inactive | inactive | inactive | inactive | inactive | inactive | inactive | – | – | inactive | inactive |
| CC(C)(C)NCC(O)c1cc(O)cc(O)c1 (configuration not stated) | inactive | inactive | inactive | inactive | – | inactive | inactive | – | – | inactive | inactive | inactive | inactive | – | inactive | inactive | inactive | inactive | – |
| C=CC(=O)OCCCCCCOC(=O)C=C | inactive | inactive | 43.6 µM (active) | – | inactive | inactive | inactive | – | inactive | inactive | 54.5 µM (active) | inactive | 19.6 µM (active) and 19.3 µM (active) | – | inactive | 31 µM (active) and 61.1 µM (active) | inactive | – | inactive |
| NCCO | inactive | inactive | – | inactive | inactive | inactive | inactive | – | inactive | inactive | inactive and 43.3 µM (active) | inactive | inactive and 15.4 µM (active) | inactive | inactive | inactive | inactive | inactive | – |
| CC1COC(=O)O1 (configuration not stated) | inactive and 43.6 µM (active) | inactive and 43.6 µM (active) | inactive | inactive | – | inactive | inactive | inactive | inactive | inactive | inactive | inactive | inactive | inactive | inactive and 43.6 µM (active) | inactive | inactive | – | inactive |
| CC(=O)C1=C(C)[C@@H]2C[C@@]3(C1)[C@H](C)CC[C@H]3C2(C)C | inactive | inactive | inactive | inactive | – | – | inactive | – | inactive | inactive | inactive | inactive | inactive | – | inactive | inactive | inactive | – | inactive |
| c1ccc2c(c1)CCCC2C1=NCCN1 (configuration not stated) | inactive | inactive | – | inactive | – | inactive | inactive | – | inactive | inactive | inactive | inactive | – | – | – | inactive | inactive | inactive | – |
| CC(C)CCOCc1ccccc1 | inactive | inactive | inactive | inactive | – | inactive | inactive | inactive | inactive | inactive | inactive | inactive | inactive | inactive | inactive | – | – | – | inactive |
| C=C(C)C1CC=C(C)C(OC(C)=O)C1 (configuration not stated) | inactive | inactive | – | inactive | – | – | inactive | – | inactive | inactive | inactive | inactive | inactive | – | inactive | – | inactive | – | inactive |
| CCCCCC(=O)O[C@]1(C(C)=O)CC[C@H]2[C@@H]3CCC4=CC(=O)CC[C@]4(C)[C@H]3CC[C@@]21C | inactive | inactive | – | inactive | – | – | 43 µM (active) | – | 48.2 µM (active) | inactive | 68.1 µM (active) and inactive | inactive | – | – | – | inactive | 4.34 µM (active) | inactive | inactive |
